SMILES strings stand for the structures. “And” between values parts separate entries of the source, which are not always exact repeats. Identical values can stand only once. The panel holds about 83,000 compounds, 20% with a hit somewhere; the sample as a whole holds those more often.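 48-hour exposure, single concentration, 96-well plates; percent growth endpoint where 0 means no net growth. Active: below 10.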 A number with no mark means an inactive call. The source made the active and inactive calls.

The experiment has as its system MDA-MB-468 breast. The experiment can be described thus: NCI-60 one-dose screen, 48 h (100 = growth as untreated, 0 = no growth, -100 = all killed). To be noted: 10 µM unless noted.
With `CCN(CC)CCOCC[C@H]1CC[C@H]2[C@@H]3[C@H](C)Cc4cc(OS(N)(=O)=O)ccc4[C@H]3CC[C@]12C`, the growth is -87.2% (active).
On to `Cc1cn(-c2cc(NC(=O)c3ccc(C)c(Nc4nccc(-c5cnccn5)n4)c3)cc(C(F)(F)F)c2)cn1`, for which the growth is 103%.
Under `COc1cc2oc(-c3cccc(C(=O)Nc4ccc(C#N)cc4)c3)cc(=O)c2c(O)c1OC` stands 77.3%; under `COc1ccc(-n2c(C(O)c3ccccc3)nn(CN3CCOCC3)c2=S)cc1` (stereo not given), 97.5%; under `O=C(NO)c1ccc(-n2nc(-c3ccccc3)c3ccccc32)cc1`, 52.9%.
Regarding `O=C(Nc1ccccc1O)c1ccc(CNC(=O)c2sccc2Nc2ccnc(C(F)(F)F)c2)cc1`, the growth was 14.8%.
Take `Cc1ccc(-c2nc(C#N)c(S(=O)(=O)n3nc(-c4ccccc4)cc3N)o2)cc1`: the growth was 63.1%.
As for `COC(=O)C1(C)COP(=O)(NC23CC4CC(CC(C4)C2)C3)OC1` (stereo not given), the growth is 110%.
Under `O=C(CCCCCCSc1nc(-c2ccc(Cl)cc2)cc(-c2ccc(Cl)cc2)n1)NO` stands 32.6%; under `CC(=NNc1ncnc2ccccc12)c1ccc(S(C)(=O)=O)cc1`, 103%.
In the case of `O=C1OCC2=C1C(c1cccc([N+](=O)[O-])c1)c1cc3c(cc1N2CCO)CCC3` (stereo not given), the growth is 4.98% (active).
Under `O=Cc1ccc(O)c(O)c1` stands 93.4%.
Under `C=C(C)[C@@H]1CC[C@]2(C)[C@H](CC=C3[C@@H]4CC(C)(C)CC[C@]4(C(=O)OC)CC[C@]32C)[C@@]1(C)CC/C(N)=N/O` stands -13% (active).
Under `COc1ccccc1-c1ccc2c(N)c(C(=O)c3ccc4c(c3)OCO4)sc2n1` stands 55.1%.
For the compound `S=C1CCSC(=S)N1CCCN1C(=S)CCSC1=S`, the growth is 37.8%.
On to `CC(=O)OCC(=O)[C@@]1(O)[C@H](C)C[C@H]2[C@@H]3C=C(C)C4=Cc5c(cnn5-c5ccc(F)cc5)C[C@]4(C)[C@H]3[C@@H](O)C[C@@]21C`, for which the growth was -22.6% (active).
Under `Cc1ccn2c3c(c(C(=O)O)c2c1)C(=O)c1ccccc1C3=O` stands 84.7%; under `N#Cc1ccc(-c2ccc(-c3cccs3)o2)cc1F`, 6.91% (active); under `CN1CCN(C(=O)OCc2nc3c(N4CCOCC4)nc(-c4ccccc4)nc3n2C)CC1`, -59% (active).
Under `N#Cc1c(-c2ccccc2)cc(-c2ccccc2)n(CCCC(=O)O)c1=O` stands -27.1% (active); under `CCOc1ccc(NC(=O)CSc2oc(-c3ccccc3)nc2S(=O)(=O)c2ccc(F)cc2)cc1`, 58.4%; under `O=C(O)c1cc(=O)[nH]c(=O)[nH]1`, 97.9% and 80.6%.
Under `O=C1/C(=C/c2cccc(F)c2)CN(C(=O)C(Cl)Cl)C/C1=C\c1cccc(F)c1` stands -47.4% (active).
For the compound `Cc1cc(=O)n2nnc3cc(Cl)c(Cl)cc3n12`, the growth is 67%.
As to `COc1cc(/C=N/NC(=O)c2cnn3c2NC(c2ccccc2)C3)ccc1Oc1ccccc1` (stereo not given), the growth is 6.71% (active).
Under `O=CN1N=C(c2ccc(Nc3ccnc4cc(Cl)ccc34)cc2)CC1c1ccc(Cl)cc1` (stereo not given) stands -0.669% (active); under `COc1ccc(NC(=O)Nc2ccc(Nc3nc(C)cc(Nc4ccc(C)cc4)n3)cc2)cc1`, -68.9% (active); under `C=C1CCC2C3(C)COC(c4ccc(SC)cc4)OC3CCC2(C)C1C/C=C1/C(=O)OCC1O` (stereo not given), 77.4%.
As to `COc1ccc(CN2c3ccccc3Oc3ccccc32)cc1F`, the growth is 44.3%.
Under `O=C(c1c[nH]c2ccccc12)c1n[nH]c(=S)n1-c1ccc([N+](=O)[O-])cc1` stands 106%.
Under `CCOC(=O)c1cn2ncnc(Oc3ccc(NC(=O)NCCN4CCOCC4)c(Cl)c3)c2c1C` stands 85.1%; under `O=C1c2ccccc2C(=O)N1OCc1ccccc1`, 125%; under `CC(=O)N1CCN(c2ccc(OCC3CO[C@](Cn4ccnc4)(c4ccc(Cl)cc4Cl)O3)cc2)CC1` (stereo not given in full), 26.5%.
As for `[2H]c1nc(=Nc2cc(NC(=O)C=C)c(N(C)CCN(C)C)cc2OC)[nH]c(-c2cn(C([2H])([2H])[2H])c3ccccc23)c1[2H]`, the growth is -9.46% (active).
Turning to `[O-]/[N+](=C\c1ccccc1)CC1(O)CCCCC1`, the growth is 108%.
Under `CS(=O)(=O)c1ncc(-c2ccccc2)cn1` stands 95.6%; under `COc1cc(/C=C/C(=O)C(=Cc2ccc(F)c(F)c2)C(=O)/C=C/c2ccc(O)c(OC)c2)ccc1O`, 25.6%; under `CCCCCCCCCCCCCC[n+]1ccc2c(C)c3c(c(C)c2c1)c1cc(O)ccc1n3CC`, -63.6% (active).
Under `CCC(C)C(N)C(=O)NNc1n[nH]c(=S)n1N` (stereo not given) stands 104%; under `O=C(O)C1CCCCN1c1nc(Cl)nc(Cl)n1` (stereo not given), 102%.

Values taken from PubChem BioAssay (NCI).
